{"source": "PubChem BioAssay (Tox21)", "note": "The source made the active and inactive calls. Calls follow the shape of the dose curve; as a rule, active = well fitted curve in the direction sought with a large enough effect in the repeat runs; inconclusive = weak or mixed curves; inactive = flat fitted curve, though single readings scatter. % is scaled to controls: 0 for no effect and ±100 for the full control effect."}
{"test": "qHTS assay to test for compound auto fluorescence at 590 nm (red) in HEK293 cell free culture (AID 720683)", "settings": "cell-free medium autofluorescence, Ex540/Em590 red; series mostly up to 91.3 µM; fluorescence, % of fluorescent control: at the top concentration", "from_the_text": "U.S. Tox21 Program National Center for Advancing Translational Sciences [NCATS] NIH Chemical Genomics Center [NCGC] U.S. Environmental Protection Agency [EPA] National Institutes of Environmental Health Sciences [NIEHS] National Toxicology Program [NTP] U.S. Food and Drug Administration [FDA] Tox21 Assay Overview: Compound auto fluorescence often interferes with screening of the compound library against various biological targets and signaling pathways. Some of these compounds may have fluorophoric properties. Such properties may interfere with the assay outputs resulting in false positives and/or negatives. To decrease such complications and ensure the compound activities are relevant in terms of biological response, the Tox21 10K compound library was screened for auto fluorescence. From the fluorophores used as reporter signals in our screening assays, the auto fluorescence equivalencies of compounds against three fluorophores have been evaluated: Triamterene, Fluorescein and Rose Bengal sodium for blue, green and red fluorescence, respectively. The fluorescence intensities were measured using Excitation/Emission wavelengths at 405/460nm, 485/535nm and 540/590nm for blue, green and red labels, respectively. This assay includes the red fluorescence data.\nTox21 Assay Protocol Summary: 5 uL of culture medium (DMEM containing 10% FBS) per well was dispensed into black wall/clear bottom 1536-well plates using a Multidrop Combi Dispenser (ThermoFisher Scientific, Waltham, MA). After 23 nL compound or DMSO vehicle was transferred into assay plate by a pintool work station (Kalypsys, San Diego, CA), fluorescence intensities in the assay plates were measured by an Envision (PerkinElmer, Shelton, CT) plate reader using three labels for measuring blue, green and red fluorescence at […] 460, 535 and 590nm respectively."}
{"compound": "CCCN(CCC)CCc1c[nH]c2ccccc12", "fluorescence, % of fluorescent control": "-0.0206% (inactive)"}
{"compound": "O=[N+]([O-])c1cc([N+](=O)[O-])c2ccccc2c1", "fluorescence, % of fluorescent control": "0.525% (inactive)"}
{"compound": "CCCCCCCCCCCCCN1CC(C)OC(C)C1", "note": "(stereo not given)", "fluorescence, % of fluorescent control": "-0.0515% (inactive)"}
{"compound": "CC(=O)[O-].CC(=O)[O-].[Hg+2]", "fluorescence, % of fluorescent control": "-0.0886% (inactive)"}
{"compound": "C=CC(=O)OCCCCOC(=O)C=C", "fluorescence, % of fluorescent control": "-0.455% (inactive)"}
{"compound": "CCOC(=O)OC1=C(c2cc(C)ccc2C)C(=O)NC12CCC(OC)CC2", "note": "(stereo not given)", "fluorescence, % of fluorescent control": "-0.327% (inactive)"}
{"compound": "Oc1ccc(C2(c3ccc(O)cc3)CCCCC2)cc1", "fluorescence, % of fluorescent control": "0.0864% (inactive)"}
{"compound": "C[C@H]1O[C@@H](O[C@H]2[C@@H](O)C[C@H](O[C@H]3[C@@H](O)C[C@H](O[C@H]4CC[C@@]5(C)[C@H](CC[C@@H]6[C@@H]5CC[C@]5(C)[C@@H](C7=CC(=O)OC7)CC[C@]65O)C4)O[C@@H]3C)O[C@@H]2C)C[C@H](O)[C@@H]1O", "outcome": "inactive"}
{"compound": "CCCCCCCCc1ccc(O)cc1", "fluorescence, % of fluorescent control": "0.617% (inactive)"}
{"compound": "FC(Cl)(Cl)Cl", "fluorescence, % of fluorescent control": "0.201% (inactive)"}
{"compound": "CCC(C)c1cc([N+](=O)[O-])cc([N+](=O)[O-])c1OC(=O)C=C(C)C", "note": "(stereo not given)", "fluorescence, % of fluorescent control": "-0.0194% (inactive)"}
{"compound": "COc1cccc(C(=O)CCN[C@@H](C)[C@H](O)c2ccccc2)c1", "fluorescence, % of fluorescent control": "0.07% [at 46 µM] (inactive)"}
{"compound": "Cc1ccc(OP(=O)(Oc2ccccc2)Oc2ccccc2)cc1", "fluorescence, % of fluorescent control": "0.0521% [at 95.7 µM] (inactive)"}
{"compound": "CCCCCCCCCCCCCC[P+](CCCCCC)(CCCCCC)CCCCCC", "note": "(tested in a mixture with another compound)", "fluorescence, % of fluorescent control": "-0.262% (inactive)"}
{"compound": "O=[N+]([O-])c1cc(C(F)(F)F)c(Cl)c([N+](=O)[O-])c1Cl", "fluorescence, % of fluorescent control": "-0.134% (inactive)"}
{"compound": "N#CCCSCCC#N", "fluorescence, % of fluorescent control": "0.0975% (inactive)"}
{"compound": "CN(C)CCc1c[nH]c2ccc(O)cc12", "fluorescence, % of fluorescent control": "-0.583% (inactive)"}
{"compound": "CCCOCC(=Nc1ccc(Cl)cc1C(F)(F)F)n1ccnc1", "fluorescence, % of fluorescent control": "-0.0659% (inactive)"}
{"compound": "NNC(=O)c1ccccc1", "fluorescence, % of fluorescent control": "0.0013% [at 95.7 µM] (inactive)"}
{"compound": "S=C=Nc1cccc2ccccc12", "fluorescence, % of fluorescent control": "0.056% (inactive)"}
{"compound": "Cn1cc(C2=C(c3cn(C4CCN(Cc5ccccn5)CC4)c4ccccc34)C(=O)NC2=O)c2ccccc21", "fluorescence, % of fluorescent control": "-0.346% [at 46 µM] (inactive)"}
{"compound": "CC(C)OC(=O)C(O)(c1ccc(Cl)cc1)c1ccc(Cl)cc1", "fluorescence, % of fluorescent control": "0.0915% (inactive)"}
{"compound": "N#CNC#N", "fluorescence, % of fluorescent control": "-0.0153% [at 95.7 µM] (inactive)"}
{"compound": "FC(F)(F)c1cccc(C2=CCN(CCc3ccc4ccccc4c3)CC2)c1", "fluorescence, % of fluorescent control": "0.0888% [at 46 µM] (inactive)"}
{"compound": "ClC1=C(Cl)[C@]2(Cl)[C@@H]3[C@@H]4C[C@@H]([C@H]5O[C@@H]45)[C@@H]3[C@@]1(Cl)C2(Cl)Cl", "fluorescence, % of fluorescent control": "-0.74% (inactive)"}
{"compound": "O=C(CCl)Nc1ccccc1", "fluorescence, % of fluorescent control": "-0.0021% (inactive)"}
{"compound": "CCN(CC)c1c([N+](=O)[O-])cc(C(F)(F)F)c(N)c1[N+](=O)[O-]", "fluorescence, % of fluorescent control": "0.0543% (inactive)"}
{"compound": "CC(C)OC(=S)S", "fluorescence, % of fluorescent control": "0.0798% (inactive)"}
{"compound": "N#CSCSC#N", "outcome": "inactive"}
{"compound": "C[C@@H]1O[C@@H](O[C@H]2C[C@@H](O)[C@]3(CO)[C@H]4[C@H](O)C[C@]5(C)[C@@H](C6=CC(=O)OC6)CC[C@]5(O)[C@@H]4CC[C@]3(O)C2)[C@H](O)[C@H](O)[C@H]1O", "outcome": "inactive"}
{"compound": "CC(C)(C)C(O)/C(=C\\c1ccc(Cl)cc1Cl)n1cncn1", "note": "(stereo not given)", "fluorescence, % of fluorescent control": "-0.707% [at 95.7 µM] (inactive)"}
{"compound": "CCOC(=O)C1(c2ccccc2)CCN(CCC(C#N)(c2ccccc2)c2ccccc2)CC1", "outcome": "inactive"}
{"compound": "CC(C)OS(C)(=O)=O", "fluorescence, % of fluorescent control": "0.135% (inactive)"}
{"compound": "C[C@@H]1CC[C@@]2(OC1)O[C@H]1[C@@H](O)[C@H]3[C@@H]4CC[C@H]5C[C@@H](O[C@@H]6O[C@H](CO)[C@H](O[C@@H]7O[C@H](CO)[C@@H](O)[C@H](O[C@@H]8OC[C@@H](O)[C@H](O)[C@H]8O)[C@H]7O[C@@H]7O[C@H](CO)[C@@H](O)[C@H](O[C@@H]8O[C@H](CO)[C@@H](O)[C@H](O)[C@H]8O)[C@H]7O)[C@H](O)[C@H]6O)[C@H](O)C[C@]5(C)[C@H]4CC[C@]3(C)[C@H]1[C@@H]2C", "fluorescence, % of fluorescent control": "-0.0355% [at 95.7 µM] (inactive)"}
{"compound": "COP(=S)(OC)Oc1cc(Cl)c(Br)cc1Cl", "fluorescence, % of fluorescent control": "-0.003% (inactive)"}
{"compound": "CCCCCCCCCC[N+](C)(C)CCCCCCCCCC", "outcome": "inactive"}
{"compound": "CCCCCCCCCCCCCCC(Br)C(=O)O", "note": "(stereo not given)", "fluorescence, % of fluorescent control": "0.219% (inactive)"}
{"compound": "Clc1ccc(CSC(Cn2ccnc2)c2ccc(Cl)cc2Cl)cc1", "note": "(stereo not given)", "fluorescence, % of fluorescent control": "0.289% [at 18.6 µM] (inactive)"}
{"compound": "CC[C@H](C)[C@H]1O[C@]2(C=C[C@@H]1C)C[C@@H]1C[C@@H](C/C=C(\\C)[C@@H](O[C@H]3C[C@H](OC)[C@@H](O[C@H]4C[C@H](OC)[C@@H](O)[C@H](C)O4)[C@H](C)O3)[C@@H](C)/C=C/C=C3\\CO[C@@H]4[C@H](O)C(C)=C[C@@H](C(=O)O1)[C@]34O)O2", "outcome": "inactive"}
{"compound": "CCC(C)(C)C(=O)OC1=C(c2ccc(Cl)cc2Cl)C(=O)OC12CCCCC2", "fluorescence, % of fluorescent control": "-0.0047% (inactive)"}
